Source: PubChem BioAssay (National Center for Advancing Translational Sciences (NCATS))
DT40 TDP1 no CPT = qHTS for Inhibitors of human tyrosyl-DNA phosphodiesterase 1 (TDP1): qHTS in cells in absence of CPT. Potency, µM (doses to about 46.2 µM), most hits filed as inhibitors. 420,000 tested, 15% active. DT40 Tdp1-/- hTDP1 cells, no CPT, ATP luminescence, 48 h. AID 686978, 2013; also: nearly all actives have a fitted effect of over 55% in size
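Readout: luminescence from CellTiter-Glo after 30 min in the dark at RT. Cells: DT40 Tdp1-/- with stable hTDP1, 400/well. Exposure: compounds alone, ≥48 hr, 37 °C.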
DT40 TDP1 CPT = DT40-hTDP1 cell growth loss with CPT; AID 686979; chicken DT40 Tdp1-/-;hTDP1 cells + 20 nM CPT, ATP luminescence, 48 h; 420,000 tested, 12% active; Potency, µM (highest dose often 46.2 µM), hits mostly inhibitors; also: nearly all actives have a fitted effect of over 55% in size
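Chicken DT40 Tdp1-/- cells complemented with human TDP1, 400 cells/well, exposed to compounds plus 20 nM camptothecin for at least 48 h at 37 C; viability read as ATP content by CellTiter-Glo luminescence.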
TDP1 block = TDP1 (human) enzyme inhibition; Q9NUW8; recombinant TDP1, AlphaScreen DNA substrate cleavage; Potency, µM (titrated, usually from 130 µM), usual class: inhibitors; 350,000 tested, 0.28% active; also: nearly all actives have a fitted effect of over 40% in size
Target sequence (Q9NUW8 whole entry, looked up): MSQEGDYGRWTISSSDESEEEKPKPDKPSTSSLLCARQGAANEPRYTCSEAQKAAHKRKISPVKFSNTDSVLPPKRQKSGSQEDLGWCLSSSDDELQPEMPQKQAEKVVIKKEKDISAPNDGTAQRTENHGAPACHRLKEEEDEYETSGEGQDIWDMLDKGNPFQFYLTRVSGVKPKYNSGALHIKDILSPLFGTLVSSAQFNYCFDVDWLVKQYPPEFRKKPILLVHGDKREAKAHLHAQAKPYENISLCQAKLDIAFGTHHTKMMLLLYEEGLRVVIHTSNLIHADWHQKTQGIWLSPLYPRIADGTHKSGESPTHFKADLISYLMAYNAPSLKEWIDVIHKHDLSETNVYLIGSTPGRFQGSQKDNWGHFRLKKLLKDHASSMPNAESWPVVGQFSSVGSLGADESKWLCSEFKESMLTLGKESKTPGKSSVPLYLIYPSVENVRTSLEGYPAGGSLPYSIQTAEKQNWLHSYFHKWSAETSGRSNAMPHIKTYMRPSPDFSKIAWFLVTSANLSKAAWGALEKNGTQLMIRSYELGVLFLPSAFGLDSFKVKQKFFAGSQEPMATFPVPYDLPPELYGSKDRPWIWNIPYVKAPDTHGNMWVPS
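Compounds were preincubated with Tdp1 (1 nM final) for 15 min at room temperature before substrate (15 nM final) started a 5 min reaction; beads (10 ug/ml final) were then added for 10 min before AlphaScreen detection.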
Gal4-VP16 FLuc = Gal4-VP16 reporter inhibition counter-screen | Drosophila S2 Gal4-VP16 UAS-luciferase, luminescence, 20 h | Potency, µM (top dose mostly 53.6 µM), usual class: inhibitors | 310,000 tested, 3.5% active | AID 2546;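 also: Gal4-VP16 expression switched on by copper sulfate through the metallothionein promoter; nearly all actives have a fitted effect of over 50% in size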
RORgamma inh = blocks mouse ROR gamma transcriptional activity | 310,000 tested, 5.4% active | Potency, µM (titrated, usually from 53.6 µM), usual class: inhibitors | Drosophila S2 Gal4-RORgamma UAS-luciferase reporter, 20 h | P51450; also: nearly all actives have a fitted effect of over 60% in size
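In this cell-based reporter format, copper sulfate (700 uM final) drives Gal4–ROR gamma fusion expression from a metallothionein promoter in Drosophila Schneider cells; compounds preincubated 1 hr, reporter read after 20 hr at ambient temperature.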
A number is an active result; . = inactive; ? = inconclusive; / = not tested or not shown; ! = not confirmed by another sample; [ ] = dose if it differs, or a comment. The list is not random: actives were taken first. Their share in the collection is about 19%. Calls follow the shape of the dose curve; as a rule, active = well fitted curve in the direction sought with a large enough effect; inconclusive = small, poorly fitted or top-dose-only effect, or another doubt; inactive = no such curve, though single readings can be large; an effect the other way counts as inactive or inconclusive.

SMILES | DT40 TDP1 no CPT | DT40 TDP1 CPT | TDP1 block | Gal4-VP16 FLuc | RORgamma inh
Cn1c(=O)c(CCc2ccccc2)nc2cnc(Oc3ccccc3)nc21 | ? | . | / | . | .
O=C(Nc1ccc(Cl)cn1)c1cccc2c(Br)cccc12 | 15µM | ? | / | . | .
CCN(Cc1ccccc1)S(=O)(=O)c1ccc(C(=O)N2CCN(c3nc4ccccc4s3)CC2)cc1 | 9.2µM | 15µM | . | 22µM | ?
CC(=O)c1c(O)cc(O)c(C(C)=O)c1O | ? | 21µM | / | 10µM | ?
Cc1ccc(-c2c(C(=O)NCc3ccc(F)cc3)oc(=O)c3ccccc23)cc1 | 21µM! | ? | . | . | .
O=S(=O)(NCc1ccccc1)c1ccc(S(=O)(=O)N(Cc2ccccn2)C2CCCC2)cc1 | 18µM | ? | . | . | ?
O=C(Nc1ccccc1Cl)c1cc(C2CCCN(C(=O)CCCc3ccccc3)C2)on1 (configuration not stated) | ? | . | / | / | /
CCOC(=O)Nc1oc2ccccc2c(=O)c1CN1CCOCC1 | ? | . | . | . | .
COc1ccc(-c2nnc(SCCC(=O)O)n2C)cc1OC | . | . | . | .[0.365 µM] | ?
COc1cc(F)ccc1-c1csc(C(O)c2ccc(F)cc2)n1 (configuration not stated) | ? | 23µM | / | / | /
CCOC(=O)/C(=N\O)C1=NC(C)(C)Cc2ccccc21 | . | . | . | . | .
CCCCC(c1nc2ccccc2[nH]1)n1c(-c2ccccc2)nc2cc(C)c(C)cc21 (configuration not stated) | 23µM | 15µM | / | / | /
O=C(N/N=C\C=C\c1ccco1)c1cncc(Br)c1 | ? | . | / | ? | 2.24µM
CC(C)(C)NC(=O)C[C@H]1C[C@H](C(=O)N2CCCCC2)[C@@]2(CCc3ccccc3)c3[nH]c4ccc(Cl)cc4c3CCN2C1=O | ? | ? | . | / | /
Cn1c(/C(C#N)=C/c2ccc(-c3ccc(S(N)(=O)=O)cc3)o2)nc2ccccc21 | 14.6µM | 13µM | . | . | .
CCCCNC(=S)NNC(=O)c1c(Cl)c(C)nn1C | 16.4µM | 23.1µM | . | . | 1.41µM
CC(=O)c1cccc(NC(=S)NC(=O)c2cccc(C)c2)c1 | . | . | . | ? | 7.94µM
COc1ccc(/C=N/NC(=O)c2cc(-c3ccccc3OC)nc3ccccc23)cc1COC(C)=O | 14.1µM | 10µM | . | . | .
CCCNC(=O)C1CCN(S(=O)(=O)c2c(C)noc2/C=C\c2ccc(OC)cc2)CC1 | . | . | . | . | .
CN(C)CCNC(=O)CCCn1c(=O)c2cccn2c2ccccc21 | . | . | . | / | /
CC1=NN(C(N)=S)C(=O)C1N=Nc1ccccc1Cl (configuration not stated) | 2.9µM | 5.8µM | / | 1µM | 0.63µM
CCCc1cnc2c(c1SCC(=O)Nc1ccc(C)c(Cl)c1)c(=O)n(C)c(=O)n2C | ? | 18µM | . | / | /
Cn1c(NCc2cccnc2)nc2cc(-c3cccc(C(=O)NCCO)c3)sc2c1=O | . | 9.2µM | / | / | /
O=C(CSc1nnnn1C1CC1)N1CCN(c2cccc(Cl)c2)CC1 | ? | ? | . | / | /
C/C(CC(=O)Nc1ccc(Cl)c(C(F)(F)F)c1)=N\NC(=O)c1cnccn1 | . | ? | . | . | .
SMILES | DT40 TDP1 no CPT | DT40 TDP1 CPT | TDP1 block | Gal4-VP16 FLuc | RORgamma inh
Cc1cccc(NC(=S)NC(NC(=O)OCc2ccccc2)C(Cl)(Cl)Cl)c1 (configuration not stated) | ? | 23µM | . | ? | 11µM
Cc1nc2c(c(SCC(=O)Nc3ccccc3C(F)(F)F)n1)CCC2 | 21µM | ? | . | / | /
COc1cc(NS(=O)(=O)c2cc3c(cc2C)N(C)CCO3)cc(OC)c1OC | 15µM | 21µM | . | / | /
O=C(Nc1nc(-c2ccccn2)cs1)c1ccco1 | 1.64µM | 5.17µM | . | . | 7.08µM
O=C1NN=C(c2ccc(Br)cc2)CC1c1ccc(Cl)cc1 (configuration not stated) | ? | ? | . | . | .
COc1cc(CNCCCN2CCOCC2)c(Br)cc1OC(C)C | ? | . | / | . | ?
N#Cc1c(-c2ccccc2)cc(-c2ccco2)c(C#N)c1N | / | / | . | . | .
Cc1ccc(/C=C2\SC(=S)N(CCCC(=O)Nc3cc(C)on3)C2=O)cc1 | . | . | . | ? | 0.794µM
Cc1ccc2oc(=O)c3cnn(CC(=O)N4CCN(c5cc(Cl)ccc5C)CC4)c3c2c1 | 16.4µM | ? | . | / | /
O=c1nc(-c2ccccc2)c2ccccc2[nH]1 | . | . | . | . | .
COc1ccccc1CC(=O)Nc1ccc2nc(Nc3cccc(Cl)c3)cc(C)c2c1 | 16µM | 21µM | . | / | /
CCN(CC)S(=O)(=O)c1ccc2c(c1)N(CC(=O)N1CCN(c3ccccc3F)CC1)C(=O)CO2 | / | / | . | / | /
C=CCOC(=O)C1=C(C)NC(SCC(N)=O)=C(C#N)C1c1ccc(C)cc1 (configuration not stated) | ? | . | . | . | .
CCC1CCC2(CC1)NNC(=S)NN2 | 18µM | ? | . | ? | ?
CN1CCN(Cc2cc(Cl)c3cccnc3c2OC(=O)c2cccs2)CC1 | 4.6µM | 4.6µM | . | 13µM | 4.5µM
Cc1cccc(N2CCN(c3c4c(nc5nncn35)CCC4)CC2)c1C | ? | . | . | / | /
Cc1ccc(Cl)c(OCC(=O)Nc2ccccc2C(=O)NC2CC2)c1 | ? | . | . | . | .
CN1CCN(c2ncnc3c2ncn3[C@H]2CN(Cc3ccccc3)C[C@@H](CO)O2)CC1 | . | ? | / | / | /
COc1ccc(CN2C(=O)CN(C3CCCCCC3)C(=O)C2c2ccc(F)cc2)cc1 (configuration not stated) | ? | ? | . | . | .
CCn1c(COc2ccc3c(c2)OCO3)nnc1SCC(=O)c1ccc(Cl)cc1 | . | ? | . | . | .
CCOC(=O)/C(N=Nc1ccc(Cl)cc1)=C(/O)c1ccc([N+](=O)[O-])cc1 | . | . | . | . | .
O=C(Cc1c[nH]c2ccccc12)NCc1ccc(Cl)cc1 | ? | . | . | . | ?
COc1cccc(CN(C)C(=O)c2cnn(-c3ncc4c(n3)-c3ccccc3CCC4)c2C)c1 | 23µM | 18µM | / | / | /
Cc1cccc(NS(=O)(=O)c2ccc(C(=O)NCC3(N4CCCCC4)CCCCC3)cc2)c1C | 15µM | 21µM | / | / | /
CCOc1ncccc1C(=O)N1CCN(C(=O)c2ccccc2)CC1 | . | . | . | . | .
C=CCNc1n[nH]c(=S)s1 | 2.6µM | 5.2µM | / | / | /
CC(C)(C)c1ccc(C(=O)N2CCCCCC2=O)cc1 | . | . | . | 2.24µM | ?
COc1ccc(-c2cc3ccccc3oc2=O)cc1NC(=O)c1ccc(Br)o1 | ? | . | . | ? | ?
